Measurements: paper PMC4336329 (PLoS ONE, 2015)
Hit rate of the full screen: of about 310,000 compounds, about 14,000 (4.5%) showed an effect of 50% or more. Effects have a minus sign here. What follows is part of a selection rich in strong results, with near analogues and random picks from the rest.

molecular target: human ether-à-go-go-related gene (hERG) potassium channel (human, UniProt Q12809); assay: primary screen, population patch clamp on CHO cells stably expressing hERG; higher = less effect of the substance
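Also: peak tail current of the secondary pulse compared with the same well before compound.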

Chain of human ether-à-go-go-related gene (hERG) potassium channel (Q12809 whole entry, looked up): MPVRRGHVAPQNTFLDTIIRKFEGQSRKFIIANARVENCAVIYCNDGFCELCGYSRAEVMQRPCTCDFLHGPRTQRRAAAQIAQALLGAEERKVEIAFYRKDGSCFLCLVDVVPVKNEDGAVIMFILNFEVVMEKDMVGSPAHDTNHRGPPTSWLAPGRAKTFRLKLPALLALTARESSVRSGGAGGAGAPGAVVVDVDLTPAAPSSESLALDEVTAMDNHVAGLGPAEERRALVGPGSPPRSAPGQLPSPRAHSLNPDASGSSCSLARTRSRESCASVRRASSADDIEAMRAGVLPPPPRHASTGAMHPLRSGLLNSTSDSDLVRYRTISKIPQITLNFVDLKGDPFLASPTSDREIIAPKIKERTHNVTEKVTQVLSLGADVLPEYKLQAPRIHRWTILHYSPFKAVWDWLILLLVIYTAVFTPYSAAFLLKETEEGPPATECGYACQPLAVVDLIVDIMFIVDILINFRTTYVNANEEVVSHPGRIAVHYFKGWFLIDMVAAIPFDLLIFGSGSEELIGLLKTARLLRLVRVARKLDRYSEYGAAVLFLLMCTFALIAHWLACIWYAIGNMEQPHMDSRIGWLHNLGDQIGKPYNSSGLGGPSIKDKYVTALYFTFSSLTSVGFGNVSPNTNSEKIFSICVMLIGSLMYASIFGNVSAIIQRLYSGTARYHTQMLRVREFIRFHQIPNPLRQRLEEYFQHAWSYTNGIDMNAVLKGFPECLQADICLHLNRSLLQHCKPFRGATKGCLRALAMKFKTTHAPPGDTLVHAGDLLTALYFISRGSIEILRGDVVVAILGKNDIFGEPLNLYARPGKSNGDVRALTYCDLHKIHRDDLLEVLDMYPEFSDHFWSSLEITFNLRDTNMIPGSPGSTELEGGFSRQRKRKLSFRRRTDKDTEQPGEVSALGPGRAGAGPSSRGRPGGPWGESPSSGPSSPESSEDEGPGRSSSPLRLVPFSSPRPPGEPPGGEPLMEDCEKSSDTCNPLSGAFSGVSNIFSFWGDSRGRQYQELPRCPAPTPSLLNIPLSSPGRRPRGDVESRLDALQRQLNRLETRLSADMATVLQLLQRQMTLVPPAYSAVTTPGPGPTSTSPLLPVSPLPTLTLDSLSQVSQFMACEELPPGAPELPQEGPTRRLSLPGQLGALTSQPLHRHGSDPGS

Compound | hERG current change (%, negative = inhibition) at 10uM [%]
C/C(=N\N1CCN(Cc2ccc(Cl)cc2)CC1)c1ccc(F)cc1 | -51.6
CCOC(=O)C1C(=O)CC(C)(O)C(C(=O)OCC)C1c1ccc([N+](=O)[O-])cc1 (stereo not drawn) | -8.06
C/C=C/c1ccc(OCCNCc2ccccc2)c(OC)c1.O=C(O)C(=O)O | -39.8
CC(C)Cn1c(N)c(C(=O)COC(=O)c2ccc(Cl)cc2)c(=O)n(C)c1=O | -37.4
COc1ccc(NC(=O)COc2ccc(CNCCCN3CCOCC3)cc2OC)cc1.Cl | 0.185
COc1cc(NC(=O)c2ccc3snnc3c2)cc(OC)c1 | 13.5
COc1ccc2c(c1)cc1n2CCN2CCCN=C12.Cl | -51.6
CN(C)C(CNc1ccc(S(C)(=O)=O)cc1[N+](=O)[O-])c1ccccc1 (stereo not drawn) | -12.6
O=C1NC(=O)C(CCc2ccncc2)(C2CCCCC2)C(=O)N1 | 5.77
CCCCC(c1nnnn1C1CCCC1)N1CCN(C2CCCC2)CC1.Cl (stereo not drawn) | -85.6
CCCCn1c(O)c(C(C)=NCCc2c[nH]c3ccccc23)c(=O)[nH]c1=O | -16
CCOc1cc(CNCCCN2CCOCC2)cc(Br)c1OCc1ccccc1Cl.Cl | -64.9
Cn1cc(Cl)c(-c2nc3ccccc3[nH]2)n1 | -1.45
O=S(=O)(c1ccccc1C(F)(F)F)N1CCC(n2cnc3ccccc32)CC1 | -60.5
CC(=O)Nc1ccc(Sc2ccccc2C(=O)O)c(C(=O)O)c1 | 19.4
CCc1nc2c(c(=O)c3ccccc3n2C)c(=O)n1CCc1ccc(OC)cc1 | -74.9
OCCOc1ccc(CN2CCCC(N3CCN(c4ccc(F)cc4)CC3)C2)cc1 (stereo not drawn) | -69.8
CCOC(=O)c1cnc2c(cnn2C)c1NCCC(O)C(F)(F)F (stereo not drawn) | 0.469
CCN(CC)CCCNC(=O)c1cc(-c2ccc(Cl)cc2)on1 | -63.4
CC[C@@H](C)C(NC(=O)OC(C)(C)C)c1cn([C@@H](CCC(=O)OC(C)(C)C)C(=O)N2CCN(C(=O)OC(C)(C)C)CC2)nn1 (stereo partly drawn) | -17.6
CC(C)C[C@@H](CSc1ccc(Br)cc1)N1CCN(CCc2ccccc2)CCC1=O | -70.6
CCc1ccc(CN(C)C(=O)CCc2nnc(CCc3ccccc3OC)o2)nc1 | -1.47
COCCCn1c(SCC(=O)Nc2cccc(C(=O)OC)c2)nnc1-c1ccncc1 | -15.8
COC(=O)C1=C(C(=O)OC)SC2(S1)C(C(=O)OC)=C(C(=O)OC)SC1=C2c2cc(C)cc(C)c2NC1(C)C | 26.1
COc1ccc(NC(=O)/C=C/c2ccccc2[N+](=O)[O-])c(OC)c1 | 4.66
CCCc1cnc(N2CCN(C(=O)c3ccc(OC)cc3)CC2)nc1 | -52.4
O=C(c1ccco1)N1CCN(C(=O)c2cc(-c3ccccn3)nc3ccccc23)CC1 | -34.8

Compound | hERG current change (%, negative = inhibition) at 10uM [%]
CCOc1ccc(C(=O)NNC(=O)CCNC(=O)c2ccco2)cc1OC | 12.9
Cc1cc(C)nc(SCC(=O)Nc2ncc3c(n2)CC(C)(C)CC3=O)n1 | -13.1
COc1ccc(-c2c3c(=O)n(C)c(=O)n(C)c3cn2-c2ccccc2O)cc1 | -9.54
CCO.NCCc1c[nH]c2ccc(C(N)=O)cc12.O=C([O-])/C=C\C(=O)[O-] | 11.6
CNCCC(Oc1ccccc1OC)c1ccccc1.Cl (stereo not drawn) | -53.5
O=C1CCCN1CC1CCCN(Cc2nc(COc3ccccc3)no2)C1 (stereo not drawn) | 28.6
Cc1nnc2ccc(-c3ccc(NC(=O)c4ccc(Cl)nc4)cc3)nn12 | -15
O=S1(=O)CCN(Cc2ccccc2Cl)CC1 | -11.1
CCOc1ccccc1N1CCN(C(=O)CNC(=O)c2ccc(OC)c(OC)c2)CC1 | 11.9
C=CCNC(=O)/C=C/c1cccs1 | 16.4
Cc1cc(OCCN2CCCC2)cc(C(C)C)c1.O=C(O)C(=O)O | -0.795
CCC(=O)c1ccc(OCC(O)CN2CCN(c3ccc(F)cc3)CC2)cc1 (stereo not drawn) | -26.8
COc1ccc(NC(=O)CSc2nnc(Cc3cccn3C)n2-c2ccc(F)cc2)cc1 | -21.7
O=C(CSc1nnc(-c2ccco2)n1-c1ccccc1)NCCc1ccccc1 | -69.4
O=C(/C=C\c1ccccc1OC(=O)c1ccccc1F)c1cc2ccccc2o1 | -3.12
Cc1cccc(C(=O)N2CCCC(c3nc(-c4ccc(C)o4)no3)C2)c1 (stereo not drawn) | -27.7
CCOc1ccc(OCCC(=O)OCC(=O)NCCc2ccc(S(N)(=O)=O)cc2)cc1 | -4.49
O=[N+]([O-])c1ccc(N2CCN(CCO)CC2)cc1NCc1ccco1 | -32.2
O=C(O)c1ccc(/C=N/NC(=O)C2CC2(c2ccccc2)c2ccccc2)cc1 (stereo not drawn) | 17.9
Cc1ccccc1C(=O)N1CCN(c2ccc(NC(=O)c3ccco3)cc2)CC1 | 5.43
Cc1ccc(C2=NS(=O)(=O)N(C)C(C(=O)NCc3ccccc3)=C2)cc1 | -0.52
CCn1cc(C(=O)NCc2ccc3c(c2)OCO3)c(=O)c2cc(F)c(N3CCN(C)CC3)cc21 | -37.2
COC(=O)c1cccc(NS(C)(=O)=O)c1 | 12.9
O=C(O)c1cc(-c2cccs2)[nH]n1 | 15.5
Cc1nnc(NC(=O)c2ccc(S(=O)(=O)N3CCc4ccccc4C3)cc2)o1 | 8.81
c1ccc(C(c2ccccc2)c2noc(CN3CCC(c4ccncc4)CC3)n2)cc1 | -32.7
CCCOc1ccc(-c2nc(N3CCN(CC)CC3)c3ccccc3n2)cc1 | -17.3
